# PubChem BioAssay (NCI)
# About 83,000 compounds went through this panel and 20% of them were active in at least one assay; those are over-represented in the sample as a whole.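 Compound tested at a single concentration for 48 hours in 96-well plates; a percent growth value below 10 was scored as active.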 Values without a mark were called inactive. Calls of active or inactive are those of the source.
# Test system: OVCAR-3 ovarian
# Experiment: NCI-60 one-dose screen, 48 h (100 = growth as untreated, 0 = no growth, -100 = all killed)
# Conditions: 10 µM unless noted
# Experimental: Growth inhibition of the OVCAR-3 human tumor cell line is measured as a screen for anti-cancer activity. Cells are grown in 96 well plates and exposed to the test compound for 48 hours. Compounds are tested at a single concentration, which is 10^-5 M for most compounds. The reported endpoint is percent growth (GI% or GIPRCNT), where numbers from 0 - 100% represent growth inhibition, and numbers from -100% - 0 represent cell death. For example, a value of 40 represents 60% growth inhibition. A value of 0 means no net growth occurred over the course of the experiment. A value of -40 indicates 40% of cells at the beginning of the experiment died by the end of the experiment. A value of -100 means all cells are dead at the end of the experiment.
# NCI-60 Human Tumor Cell Lines Screen was performed using the standard one-dose NCI protocol, which is described in more detail at https://dtp.cancer.gov/discovery_development/nci-60/default.htm.
# Compounds with GIPRCNT values below 10 were considered active. Activity score was based on GIPRCNT using the following formula: […]
# Score is 0 for GIPRCNT values of 100 or above, 50 for GIPRCNT values of 0, and 100 for GIPRCNT values of -100.
row,SMILES,growth
1,O=C(OCc1ccc2c(Cl)cc(Cl)c(O)c2n1)N1CCN(C(=O)c2cc3ccccc3[nH]2)CC1,30.6%
2,Oc1c(I)cc(I)cc1CN(Cc1ccccn1)Cc1ccccn1,30.8%
3,CC1(C)CC[C@]2(CO)CC[C@]3(C)[C@](O)([C@H](O)C[C@@H]4[C@@]5(C)CCCNC(C)(C)[C@@H]5CC[C@]43C)[C@@H]2C1,101%
4,Nc1c(Br)cc2c(c1Br)Cc1cc([N+](=O)[O-])ccc1-2,111%
5,CCSc1ccnc(N)n1,97.3%
6,COCCOC(C)C(/C=N/NC(N)=S)=N/NC(N)=S (stereo not given),13.9%
7,Cc1[nH]c(C(=O)Nc2ccccc2OC2CCN(CCN3CCOCC3)CC2)c(Cl)c1Cl,109%
8,NS(=O)(=O)c1ccc(C(=O)N=Nc2c(O)[nH]c3ccc(Cl)cc23)cc1,113%
9,O=C(/C=C/c1cn(-c2ccccc2)nc1-c1ccccc1)CCC(=O)NO,99%
10,Nc1nc(N(Cc2ccccc2)c2ccccc2)c2cn[nH]c2n1,76.7%
11,CCN(CC)CCCNc1cc(OC)c(OC)c2cccnc12,30.9%
12,Cc1ccc2c(c1)nc(C)n2-c1ncnc2c1CC(C)c1cc(O)ccc1N2C (stereo not given),14.6%
13,CCN1C(=O)N(c2ccccc2)C2NC(=S)N(/N=C/C=C/c3ccccc3OC)C21 (stereo not given),4.35% (active)
14,CCCOC(=O)Nc1nc2ccc(SCC)cc2s1,76.9%
15,CCN(CC)C(=O)C1=C(C)NC(=O)NC1c1ccc2c(c1)OCO2 (stereo not given),113%
16,O=S(=O)(Nc1cc(Sc2nc3ccccc3s2)c(O)c2ccccc12)c1ccc2ccccc2c1,82.6%
17,COC12C=C/C(=C(/C(=O)OCc3csc(SC)n3)C(=O)CCCCCCCCC3(OC)C=C/C(=C(/C(=O)OCc4cnc(SC)s4)C(=O)CCCCCCCC1)O3)O2 (stereo not given),21.5%
18,Fc1cccc(CNc2c3ccccc3nc3ccccc23)c1,67%
19,COC(=O)c1ccc2cc(OC)c(OC)cc2c1,112%
20,C=C1C(=O)O[C@H]2[C@H]1CC/C(COC(=O)NCc1ccc(Cn3c(=O)sn(-c4ccccc4)c3=O)cc1)=C\CC[C@@]1(C)O[C@@H]21,-15.6% (active)

row,SMILES,growth
1,O=C(/C=C/C12c3ccccc3C(c3ccccc31)C1C(=O)NC(=O)C12)c1ccc(I)cc1 (stereo not given),9.43% (active)
2,COc1ccc(-c2cc(-c3cc(OC)ccc3OC)nc(SCC(C)=O)c2C#N)cc1,66.4%
3,COc1cc2c(cc1OCCCN1CCN(C(=S)SCCC(C#N)(c3ccccc3)c3ccccc3)CC1)N=C[C@@H]1CCCN1C2=O,-89.3% (active)
4,COc1ccc(-c2nc3ccc(C)cc3c3c2c(=O)n(C)c(=O)n3C)cc1OC,111%
5,O=[N+]([O-])c1c(O)c(Cl)cc(Cl)c1Cl,111%
6,CCOc1ccc(/C=C/C(=O)c2cccc(OCCCOc3cccc(C(=O)/C=C/c4ccc(OCC)cc4)c3)c2)cc1,85.5%
7,COc1cc(Cc2cc(OC)c(O)c(OC)c2)cc(OC)c1O,96.2%
8,O=c1ccc2ccc(OCCN3CCCCC3)cc2o1,113%
9,COC(=O)/C(CCC=C(C)C)=C1\[C@@H](OC(C)=O)C[C@@]2(C)[C@H]1C/C(=N/O)[C@H]1[C@@]3(C)CC/C(=N\O)[C@@H](C)[C@@H]3CC[C@@]12C,93.8%
10,O=CN1N=C(c2cccc(Nc3ccnc4cc(Cl)ccc34)c2)CC1c1ccc(Cl)cc1 (stereo not given),-17% (active)
11,Clc1ccc2nn3c4ccccc4c(OCCN4CCOCC4)nc3c2c1,97.5%
12,Cc1cccc(NC(=O)N/C(N)=N/c2nc3ccccc3s2)c1,8.85% (active)
13,Cc1oc(-c2ccc(Cl)cc2)nc1C1=NN(C(=O)c2ccncc2)C(c2ccccc2)C1 (stereo not given),92.4%
14,COc1cc2ncnc(Nc3ccc(S(=O)(=O)Nc4nccs4)cc3)c2cc1OCCCN1CCCC1,109%
15,COC(=O)c1c2c(c[n+]([O-])c1C)C(=O)C=C(NCc1ccccc1)C2=O,-68.7% (active)
16,COc1ccc(-c2cn(Cc3cc4ccccc4s3)nn2)cc1OCCN1CCCCC1,74.6%
17,CN1CCN(Cc2ccc(NC(=O)c3cncc(C#Cc4cnc(N)cc4C#N)c3)cc2C(F)(F)F)CC1,28.4%
18,O=S(O)c1cc(Cl)cc(Cl)c1OCc1ccccc1,107%
19,C=C[C@@]1(C)CC(=O)[C@@H](C(C)(C)c2cn(C)c3ccc(Br)cc23)C[C@@H]1O[Si](C)(C)C(C)(C)C,103%
20,CCN1C(=O)N(CC)C2C1NN=c1s/c(=C\c3ccc(OC)cc3)c(=O)n12 (stereo not given),-16.5% (active)
